Measurements from ChEMBL document CHEMBL2218924, “A broad activity screen in support of a chemogenomic map for kinase signalling research and drug discovery” (Biochem J, 2013).

Columns and labels:
[1] = biological target: Tyrosine-protein kinase SYK (Homo sapiens) (UniProt P43405); settings: at 10 µM
[2] = biological target: T1, Mitogen-activated protein kinase kinase kinase 7 (Homo sapiens) (UniProt O43318); settings: at 1 µM
T1 sequence (whole entry): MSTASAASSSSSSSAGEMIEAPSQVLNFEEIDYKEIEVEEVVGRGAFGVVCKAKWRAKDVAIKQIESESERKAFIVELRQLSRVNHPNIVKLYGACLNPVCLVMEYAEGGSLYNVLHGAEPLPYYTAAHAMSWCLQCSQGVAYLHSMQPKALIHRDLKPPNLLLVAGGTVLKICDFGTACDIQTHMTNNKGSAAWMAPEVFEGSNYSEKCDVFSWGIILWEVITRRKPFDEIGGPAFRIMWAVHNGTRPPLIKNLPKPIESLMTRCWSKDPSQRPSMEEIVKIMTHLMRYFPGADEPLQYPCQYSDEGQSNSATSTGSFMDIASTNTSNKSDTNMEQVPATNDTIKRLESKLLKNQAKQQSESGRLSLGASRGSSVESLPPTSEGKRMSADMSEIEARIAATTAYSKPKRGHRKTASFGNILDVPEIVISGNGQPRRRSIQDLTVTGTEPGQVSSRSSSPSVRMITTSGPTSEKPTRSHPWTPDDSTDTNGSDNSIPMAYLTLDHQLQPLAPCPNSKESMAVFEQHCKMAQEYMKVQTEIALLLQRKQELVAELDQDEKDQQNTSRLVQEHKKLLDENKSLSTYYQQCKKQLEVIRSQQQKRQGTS

[3] = biological target: T1, Mitogen-activated protein kinase kinase kinase 7 (Homo sapiens); settings: at 10 µM
[4] = biological target: T2, Serine/threonine-protein kinase TAO1 (Homo sapiens) (UniProt Q7L7X3); settings: at 10 µM
T2 sequence (whole entry): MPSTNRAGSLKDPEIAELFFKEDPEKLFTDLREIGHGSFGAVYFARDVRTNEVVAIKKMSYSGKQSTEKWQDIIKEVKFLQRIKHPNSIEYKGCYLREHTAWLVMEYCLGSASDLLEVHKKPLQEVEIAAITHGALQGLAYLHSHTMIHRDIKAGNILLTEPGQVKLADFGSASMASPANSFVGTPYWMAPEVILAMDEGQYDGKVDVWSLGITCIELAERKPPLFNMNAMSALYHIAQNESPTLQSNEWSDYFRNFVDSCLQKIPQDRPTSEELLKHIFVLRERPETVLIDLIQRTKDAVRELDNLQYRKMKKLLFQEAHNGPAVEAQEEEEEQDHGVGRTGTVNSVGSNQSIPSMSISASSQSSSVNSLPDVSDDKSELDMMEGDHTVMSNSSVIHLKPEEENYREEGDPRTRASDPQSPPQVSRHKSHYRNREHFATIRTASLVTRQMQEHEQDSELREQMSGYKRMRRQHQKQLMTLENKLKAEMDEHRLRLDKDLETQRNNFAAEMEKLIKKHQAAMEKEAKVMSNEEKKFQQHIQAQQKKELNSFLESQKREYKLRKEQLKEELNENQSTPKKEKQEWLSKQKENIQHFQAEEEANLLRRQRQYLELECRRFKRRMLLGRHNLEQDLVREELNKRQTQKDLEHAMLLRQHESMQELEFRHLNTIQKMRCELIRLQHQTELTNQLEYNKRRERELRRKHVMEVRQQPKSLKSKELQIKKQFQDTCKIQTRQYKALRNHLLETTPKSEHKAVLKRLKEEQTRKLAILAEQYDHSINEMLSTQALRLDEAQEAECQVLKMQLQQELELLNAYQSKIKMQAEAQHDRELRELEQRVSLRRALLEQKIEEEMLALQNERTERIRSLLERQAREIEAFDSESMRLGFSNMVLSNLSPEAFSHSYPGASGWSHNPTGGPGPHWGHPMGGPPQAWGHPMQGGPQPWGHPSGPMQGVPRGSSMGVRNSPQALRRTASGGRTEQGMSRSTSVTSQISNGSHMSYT

[5] = biological target: T3, Serine/threonine-protein kinase TAO3 (Homo sapiens) (UniProt Q9H2K8); settings: at 10 µM
T3 sequence (whole entry): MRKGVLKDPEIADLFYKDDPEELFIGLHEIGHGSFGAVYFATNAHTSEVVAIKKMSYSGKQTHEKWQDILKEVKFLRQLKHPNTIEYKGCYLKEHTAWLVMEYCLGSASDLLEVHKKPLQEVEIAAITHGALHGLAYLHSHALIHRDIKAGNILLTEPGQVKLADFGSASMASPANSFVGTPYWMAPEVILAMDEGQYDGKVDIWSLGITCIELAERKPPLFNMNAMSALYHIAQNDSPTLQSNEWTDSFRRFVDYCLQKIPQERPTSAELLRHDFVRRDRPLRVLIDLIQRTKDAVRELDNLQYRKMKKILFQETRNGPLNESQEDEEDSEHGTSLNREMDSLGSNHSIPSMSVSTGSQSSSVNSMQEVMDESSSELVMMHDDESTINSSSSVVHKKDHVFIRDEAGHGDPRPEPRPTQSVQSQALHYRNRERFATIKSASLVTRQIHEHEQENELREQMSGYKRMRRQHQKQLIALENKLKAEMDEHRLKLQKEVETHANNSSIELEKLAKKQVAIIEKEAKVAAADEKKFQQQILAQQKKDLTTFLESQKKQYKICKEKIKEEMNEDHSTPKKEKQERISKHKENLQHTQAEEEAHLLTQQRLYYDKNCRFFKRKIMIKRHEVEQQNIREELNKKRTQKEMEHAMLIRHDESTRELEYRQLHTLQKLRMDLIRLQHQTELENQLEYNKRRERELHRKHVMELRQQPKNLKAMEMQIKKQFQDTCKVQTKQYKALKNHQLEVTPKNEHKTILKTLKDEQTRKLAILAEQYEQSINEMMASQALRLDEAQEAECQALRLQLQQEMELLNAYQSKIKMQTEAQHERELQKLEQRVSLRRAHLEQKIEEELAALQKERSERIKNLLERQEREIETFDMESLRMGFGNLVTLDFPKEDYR

[6] = biological target: T4, Serine/threonine-protein kinase TBK1 (Homo sapiens) (UniProt Q9UHD2); settings: at 1 µM
T4 sequence (whole entry): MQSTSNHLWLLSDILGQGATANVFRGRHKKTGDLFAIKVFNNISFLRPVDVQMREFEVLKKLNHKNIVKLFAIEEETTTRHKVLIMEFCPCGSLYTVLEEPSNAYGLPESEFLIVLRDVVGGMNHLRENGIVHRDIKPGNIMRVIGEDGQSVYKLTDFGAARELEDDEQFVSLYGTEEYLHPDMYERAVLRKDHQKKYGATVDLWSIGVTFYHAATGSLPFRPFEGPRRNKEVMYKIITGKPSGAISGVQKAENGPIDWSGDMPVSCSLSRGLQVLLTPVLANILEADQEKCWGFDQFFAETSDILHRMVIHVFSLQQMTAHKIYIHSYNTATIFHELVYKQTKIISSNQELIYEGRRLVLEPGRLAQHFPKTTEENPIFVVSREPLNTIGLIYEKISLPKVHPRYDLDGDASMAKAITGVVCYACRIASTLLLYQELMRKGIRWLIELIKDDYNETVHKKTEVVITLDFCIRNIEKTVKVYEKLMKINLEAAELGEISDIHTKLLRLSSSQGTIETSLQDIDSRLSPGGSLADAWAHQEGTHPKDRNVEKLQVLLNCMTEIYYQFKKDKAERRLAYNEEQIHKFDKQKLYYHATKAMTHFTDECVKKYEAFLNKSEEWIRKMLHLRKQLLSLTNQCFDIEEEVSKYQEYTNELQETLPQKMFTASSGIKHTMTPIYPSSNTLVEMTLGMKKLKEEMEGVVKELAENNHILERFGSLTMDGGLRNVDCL

[7] = biological target: T4, Serine/threonine-protein kinase TBK1 (Homo sapiens); settings: at 10 µM
[8] = biological target: T5, TGF-beta receptor type-1 (Homo sapiens) (UniProt P36897); settings: at 1 µM
T5 sequence (whole entry): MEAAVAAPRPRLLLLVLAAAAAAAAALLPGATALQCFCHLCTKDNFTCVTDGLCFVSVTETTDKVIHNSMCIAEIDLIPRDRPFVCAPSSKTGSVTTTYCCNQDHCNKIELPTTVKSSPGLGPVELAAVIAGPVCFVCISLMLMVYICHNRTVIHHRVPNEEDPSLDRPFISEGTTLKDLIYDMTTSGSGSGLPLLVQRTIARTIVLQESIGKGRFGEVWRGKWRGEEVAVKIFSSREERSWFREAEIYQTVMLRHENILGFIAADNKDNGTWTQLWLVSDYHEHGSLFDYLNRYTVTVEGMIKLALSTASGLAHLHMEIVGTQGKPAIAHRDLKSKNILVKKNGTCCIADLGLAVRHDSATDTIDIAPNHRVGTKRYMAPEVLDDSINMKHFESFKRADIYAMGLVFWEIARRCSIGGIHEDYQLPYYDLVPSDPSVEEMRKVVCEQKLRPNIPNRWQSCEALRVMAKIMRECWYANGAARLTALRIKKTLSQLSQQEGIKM

[9] = biological target: T5, TGF-beta receptor type-1 (Homo sapiens); settings: at 10 µM
[10] = biological target: Insulin-like growth factor 1 receptor (Homo sapiens) (UniProt P08069); settings: at 10 µM
Sequence of Insulin-like growth factor 1 receptor (Homo sapiens) (P08069 31-736 limits assumed): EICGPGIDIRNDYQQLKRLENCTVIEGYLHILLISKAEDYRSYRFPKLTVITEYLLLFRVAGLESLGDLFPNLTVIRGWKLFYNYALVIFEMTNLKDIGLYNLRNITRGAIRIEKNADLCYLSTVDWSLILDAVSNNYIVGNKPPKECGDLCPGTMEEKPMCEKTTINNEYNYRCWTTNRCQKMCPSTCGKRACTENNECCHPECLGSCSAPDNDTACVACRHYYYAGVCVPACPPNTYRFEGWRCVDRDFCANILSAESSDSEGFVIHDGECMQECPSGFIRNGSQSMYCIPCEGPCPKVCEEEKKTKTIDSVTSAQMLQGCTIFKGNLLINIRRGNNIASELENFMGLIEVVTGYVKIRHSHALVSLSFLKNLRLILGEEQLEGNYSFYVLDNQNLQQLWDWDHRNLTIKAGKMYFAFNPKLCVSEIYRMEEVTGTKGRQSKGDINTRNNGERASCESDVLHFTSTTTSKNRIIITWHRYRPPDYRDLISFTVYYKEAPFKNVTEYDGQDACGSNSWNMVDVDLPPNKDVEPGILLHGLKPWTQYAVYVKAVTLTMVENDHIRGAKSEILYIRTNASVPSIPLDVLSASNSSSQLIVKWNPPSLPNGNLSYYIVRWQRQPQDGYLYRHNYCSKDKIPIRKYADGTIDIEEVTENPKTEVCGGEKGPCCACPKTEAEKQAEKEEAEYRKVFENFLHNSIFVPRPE
Sequence of Insulin-like growth factor 1 receptor (Homo sapiens) (P08069 741-1367 limits assumed): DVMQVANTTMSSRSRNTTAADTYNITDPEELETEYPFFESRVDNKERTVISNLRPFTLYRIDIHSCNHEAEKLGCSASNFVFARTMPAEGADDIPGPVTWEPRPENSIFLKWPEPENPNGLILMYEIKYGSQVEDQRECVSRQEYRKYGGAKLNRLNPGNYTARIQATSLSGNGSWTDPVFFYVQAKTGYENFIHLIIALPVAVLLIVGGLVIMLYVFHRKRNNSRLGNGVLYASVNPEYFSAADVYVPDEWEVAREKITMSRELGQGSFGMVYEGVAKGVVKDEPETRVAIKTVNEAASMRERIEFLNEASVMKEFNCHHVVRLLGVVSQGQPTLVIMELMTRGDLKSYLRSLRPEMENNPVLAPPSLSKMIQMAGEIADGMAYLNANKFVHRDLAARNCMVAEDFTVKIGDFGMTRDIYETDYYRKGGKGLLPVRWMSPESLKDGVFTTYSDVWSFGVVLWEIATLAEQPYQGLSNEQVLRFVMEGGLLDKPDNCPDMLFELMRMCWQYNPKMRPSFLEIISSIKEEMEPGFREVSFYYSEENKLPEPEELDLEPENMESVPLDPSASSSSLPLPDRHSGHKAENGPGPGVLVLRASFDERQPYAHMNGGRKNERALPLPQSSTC

O=C(c1ccccc1)c1ccc(N2CCOCC2)cc1O
residual activity [1]: 93% | residual activity [2]: 100% | residual activity [3]: 95% | residual activity [4]: 91% | residual activity [5]: 92% | residual activity [6]: 91% | residual activity [7]: 77% | residual activity [8]: 95% | residual activity [9]: 99% | residual activity [10]: 93%
